We go through 24 molecules from PubChem BioAssay (EPA / NIEHS).

SMILES strings stand for the structures. Records with an inconclusive call do not appear. Active and inactive are the calls of the source. Rule for the calls, unless noted: active = hit-call score of the fitted dose curve at least 0.9, where 1 is the maximum; inactive = score below 0.9.

Read-out in experiment [1]: Interleukin-1 alpha (IL1a), IL1A (gene 3552)
The experiment can be described thus: BSK_BE3C_IL1a: BioMAP Diversity Plus: BE3C Assay for Interleukin-1 alpha (IL1a) Biomarker Activity (AID 2283016). The following applies: primary human bronchial epithelial cells; actives raise or lower the signal. Summed up: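 BE3C primary human bronchial epithelium; cpd 24 h; IL-1a by ELISA; bidirectional fit vs DMSO; parallel SRB (0.1% SRB, 10% TCA fix, 560 nm) for cytotoxicity.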

Read-out in experiment [2]: Monocyte Chemoattractant Protein-1 (MCP1), CCL2 (gene 6347)
The experiment can be described thus: BSK_4H_MCP1: BioMAP Diversity Plus: 4H Assay for Monocyte Chemoattractant Protein-1 (MCP1) Biomarker Activity (AID 2283018). The conditions noted are these: primary human endothelial cells (HUVEC); actives raise or lower the signal. Summed up:
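ELISA read-out of MCP-1 from human vascular endothelial primary cells taken at 24 hours after compound exposure. Activity was fitted in both directions relative to DMSO, which served as negative control.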

Read-out in experiment [3]: Human Leukocyte Antigen - DR isotype (HLADR), HLA-DRA (gene 3122)
The experiment can be described thus: BSK_3C_HLADR: BioMAP Diversity Plus: 3C Assay for Human Leukocyte Antigen - DR isotype (HLADR) Biomarker Activity (AID 2283019).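 For outcome: ELISA of cell-surface HLA-DR on HUVEC 24 h after dosing.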 The following applies: primary human endothelial cells (HUVEC); actives raise or lower the signal. An outline of the steps:
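HUVEC monoculture, HLA-DR measured by ELISA 24 h after chemical dosing. Fitted bidirectionally against DMSO baseline; parallel SRB staining assessed cytotoxicity, with 3C proliferation read by SRB at 48 h.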

Read-out in experiment [4]: Interleukin-8 (IL8), CXCL8 (gene 3576)
In words: BSK_3C_IL8: BioMAP Diversity Plus: 3C Assay for Interleukin-8 (IL8) Biomarker Activity (AID 2283020). The conditions noted are these: primary human endothelial cells (HUVEC); actives raise or lower the signal. An outline of the steps: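 ELISA read-out of IL-8 from human umbilical vein endothelium, measured 24 h after chemical dosing. Activity is expressed relative to DMSO negative control, with both increases and decreases fitted.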

Read-out in experiment [5]: Monokine induced gamma interferon (MIG), CXCL9 (gene 4283)
The experiment can be described thus: BSK_3C_MIG: BioMAP Diversity Plus: 3C Assay for Monokine induced gamma interferon (MIG) Biomarker Activity (AID 2283021).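 For AC50: MIG protein level measured by immunoassay in the treated endothelial cultures.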 The following applies: primary human endothelial cells (HUVEC); actives raise or lower the signal. An outline of the steps:
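Read-out is ELISA detection of MIG on human umbilical vein endothelial cells, taken 24 h after dosing. Gain or loss of signal was scored relative to DMSO controls using bidirectional curve fitting.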

Read-out in experiment [6]: E-selectin (Homo sapiens) (UniProt P16581)
In words: BSK_3C_Eselectin: BioMAP Diversity Plus: 3C Assay for Eselectin Biomarker Activity (AID 2283015).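 For outcome: cell surface E-selectin protein quantified by ELISA 24 h after dosing.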 The conditions noted are these: primary human endothelial cells (HUVEC); actives raise or lower the signal. An outline of the steps: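 Primary human umbilical vein endothelial cells (3C system), read 24 h after compound addition; E-selectin measured by ELISA. Bidirectional curve fitting against DMSO baseline; cytotoxicity by parallel SRB total-protein staining.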

In experiment [7] the target is human Vitamin D Receptor (VDR), VDR (gene 7421) (UniProt P11473). In words: ATG_VDR_TRANS: Attagene TRANS-FACTORIAL HepG2 Assay for human Vitamin D Receptor (VDR) (AID 2283022; active = hit-call score of the fitted dose curve at least 0.9, where 1 is the maximum). Summed up:
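HepG2 cells were transiently transfected with GAL4-UAS reporter units and a chimeric VDR-Gal4 construct, then dosed for 24 hours. Reporter mRNA was quantified by RT-PCR, fluorescent labeling, HpaI digestion and capillary electrophoresis; gain of signal analysed vs DMSO.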

For experiment [8], the target named is human Thyroid Receptor alpha (THRa1), THRA (gene 7067) (UniProt P10827). In words: ATG_THRa1_TRANS: Attagene TRANS-FACTORIAL HepG2 Assay for human Thyroid Receptor alpha (THRa1) (AID 2283014; active = hit-call score of the fitted dose curve at least 0.9, where 1 is the maximum). Summed up:
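HepG2 cells transiently transfected with chimeric NR-Gal4 and GAL4-UAS reporter units, dosed 24 h. Reporter mRNA quantified by RT-PCR, fluorescent labeling, HpaI digestion and capillary electrophoresis; gain-of-signal fit versus DMSO.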

Read-out in experiment [9]: Monocyte Chemoattractant Protein-1 (MCP1), CCL2 (gene 6347)
In words: BSK_3C_MCP1: BioMAP Diversity Plus: 3C Assay for Monocyte Chemoattractant Protein-1 (MCP1) Biomarker Activity (AID 2283017). The conditions noted are these: primary human endothelial cells (HUVEC); actives raise or lower the signal. Summed up:
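Human umbilical vein endothelial cells (3C system) exposed to chemicals for 24 h; MCP-1 quantified by ELISA against the DMSO baseline with bidirectional fitting, and parallel SRB staining used to assess cytotoxicity.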

Chain of E-selectin (Homo sapiens) (P16581 whole entry, looked up): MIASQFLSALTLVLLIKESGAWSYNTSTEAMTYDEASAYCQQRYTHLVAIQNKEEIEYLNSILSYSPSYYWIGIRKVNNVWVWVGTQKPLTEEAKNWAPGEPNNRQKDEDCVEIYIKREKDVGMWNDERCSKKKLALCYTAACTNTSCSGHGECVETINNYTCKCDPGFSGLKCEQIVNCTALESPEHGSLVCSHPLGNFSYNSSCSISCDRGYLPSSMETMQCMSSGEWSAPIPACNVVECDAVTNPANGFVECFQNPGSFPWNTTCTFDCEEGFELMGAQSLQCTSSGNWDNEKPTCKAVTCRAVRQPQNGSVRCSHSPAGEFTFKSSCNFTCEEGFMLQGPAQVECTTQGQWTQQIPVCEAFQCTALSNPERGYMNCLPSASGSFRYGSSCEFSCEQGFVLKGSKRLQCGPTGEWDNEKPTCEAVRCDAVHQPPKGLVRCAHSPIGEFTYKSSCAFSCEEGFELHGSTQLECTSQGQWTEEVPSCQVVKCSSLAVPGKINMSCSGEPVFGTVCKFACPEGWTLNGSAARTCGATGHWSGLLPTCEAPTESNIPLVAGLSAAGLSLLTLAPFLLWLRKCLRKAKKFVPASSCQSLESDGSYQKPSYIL
Chain of human Vitamin D Receptor (VDR), VDR (gene 7421) (P11473 whole entry, looked up, the tested form may be a part): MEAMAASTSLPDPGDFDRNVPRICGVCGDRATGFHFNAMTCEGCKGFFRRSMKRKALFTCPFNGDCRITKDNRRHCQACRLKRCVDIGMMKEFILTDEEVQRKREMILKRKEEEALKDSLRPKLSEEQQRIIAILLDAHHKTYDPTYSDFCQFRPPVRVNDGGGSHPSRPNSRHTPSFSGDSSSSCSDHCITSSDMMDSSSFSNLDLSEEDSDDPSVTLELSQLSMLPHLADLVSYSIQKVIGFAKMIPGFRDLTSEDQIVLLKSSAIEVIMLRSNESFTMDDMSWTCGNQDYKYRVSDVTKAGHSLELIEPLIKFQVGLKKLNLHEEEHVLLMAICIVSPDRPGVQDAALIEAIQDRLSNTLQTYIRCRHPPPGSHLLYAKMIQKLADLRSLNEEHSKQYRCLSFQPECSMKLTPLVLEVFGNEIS
Chain of human Thyroid Receptor alpha (THRa1), THRA (gene 7067) (P10827 whole entry, looked up, the tested form may be a part): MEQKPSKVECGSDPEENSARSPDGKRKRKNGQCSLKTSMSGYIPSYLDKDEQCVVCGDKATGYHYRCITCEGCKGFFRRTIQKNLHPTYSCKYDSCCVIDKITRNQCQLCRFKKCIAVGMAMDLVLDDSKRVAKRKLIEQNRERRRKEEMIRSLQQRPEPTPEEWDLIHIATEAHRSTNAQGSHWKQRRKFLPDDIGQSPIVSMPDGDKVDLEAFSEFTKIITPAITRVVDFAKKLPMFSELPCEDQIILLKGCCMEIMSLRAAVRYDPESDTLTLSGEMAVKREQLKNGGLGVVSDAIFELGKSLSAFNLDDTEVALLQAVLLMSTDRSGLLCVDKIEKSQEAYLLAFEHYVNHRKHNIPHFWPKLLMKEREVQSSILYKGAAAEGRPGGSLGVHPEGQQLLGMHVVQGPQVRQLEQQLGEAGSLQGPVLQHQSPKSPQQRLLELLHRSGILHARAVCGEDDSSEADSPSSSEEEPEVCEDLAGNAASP

Take `CC(C)N(C(=O)CCl)c1ccccc1`: the AC50 in experiment [1] is 35.1 µM (active); in experiment [2] it was 20 µM (active); in [3], 7.36 µM (active); in [5], 33.3 µM (active). The result in experiment [4] was inactive.
Turning to `O=c1oc2ccccc2c(O)c1C(CC(O)c1ccc(-c2ccc(Br)cc2)cc1)c1ccccc1` (centres undefined), the AC50 is 19.1 µM (active) in experiment [6]; 5.31 µM (active) in experiment [1]; 1.47 µM (active) in experiment [2]; 8.28 µM (active) in experiment [3]; 31.2 µM (active) in experiment [5]. The outcome in [4] and in [7] was inactive.
Take `COCC(=O)N(c1c(C)cccc1C)[C@H](C)C(=O)OC`: the result in [6], in experiment [1], in experiment [2], in experiment [3], in experiment [4] and in [5] was inactive.
Regarding `Cc1ccc(OP(=O)(Oc2ccc(C)cc2C)Oc2ccc(C)cc2C)c(C)c1`, the result in experiment [6], in experiment [4] and in [5] was inactive. In addition, the AC50 in experiment [1] was 4.77 µM (active); in experiment [2], 4.53 µM (active); in experiment [3], 20 µM (active).
As for `CC(C)CC(C)(c1ccc(O)cc1)c1ccc(O)cc1`, the call in experiment [7] was inactive.
In the case of `C=CCOC(N)=O`, the outcome in [8] and in experiment [7] was inactive.
Take `CC(C)(COCC1CO1)COCC1CO1` (centres undefined): the outcome in experiment [1], in experiment [9], in experiment [2], in experiment [4] and in [5] was inactive. Further, the half-maximal activity concentration (AC50) in experiment [3] is 20 µM (active).
As to `OCCCCO`, the outcome in experiment [1], in experiment [9], in [2], in [3], in experiment [4] and in experiment [5] was inactive.
For the molecule `O=S(=O)(Oc1ccc(Cl)cc1)c1ccc(Cl)cc1`, the result in experiment [8] and in experiment [7] was inactive.
`C[C@@H]1O[C@@H](O[C@H]2C[C@@H](O)[C@]3(CO)[C@H]4[C@H](O)C[C@]5(C)[C@@H](C6=CC(=O)OC6)CC[C@]5(O)[C@@H]4CC[C@]3(O)C2)[C@H](O)[C@H](O)[C@H]1O`: the molecule was called inactive in experiment [7].
As for `Cc1cccc(OP(=O)(Oc2cccc(C)c2)Oc2cccc(C)c2)c1`, the outcome in experiment [6], in [2], in experiment [3], in experiment [4], in experiment [5] and in experiment [7] was inactive. Also, in experiment [1], the AC50 was 0.78 µM (active).
As for `N#CCCC(Br)(C#N)CBr` (centres undefined), the concentration at half-maximal activity (AC50) in [1] was 20 µM (active); in experiment [9] it was 7.55 µM (active); in experiment [2] it was 5.77 µM (active); in experiment [3] it was 3.16 µM (active); in experiment [4] it was 8.39 µM (active); in [5] it was 12.7 µM (active). For the same molecule, the result in experiment [7] was inactive.
Consider `CCOP(=O)(OCC)OC(=CCl)c1ccc(Cl)cc1Cl`, for which the result in experiment [1] and in experiment [5] was inactive. Besides, the AC50 in [9] is 35.4 µM (active); in experiment [2], 20 µM (active); in experiment [3], 32.7 µM (active); in experiment [4], 3.97 µM (active).
Consider `OC(c1ccc(Cl)cc1)(c1ccc(Cl)cc1)c1cccnc1`, for which the call in experiment [7] was inactive.
For the molecule `O=NN1CCOCC1`, the outcome in experiment [8] and in experiment [7] was inactive.
On to `CS(=O)(=O)c1ccc(C(=O)C2C(=O)CCCC2=O)c(Cl)c1COCC(F)(F)F`, for which, in experiment [7], the outcome was inactive.
As to `C=CC(=O)NC(C)(C)CC(C)=O`, the call in [7] was inactive.
With `C=C(C)[C@@H]1CC=C(C=O)CC1`, the molecule was classed as inactive in [8] and in [7].
With `C=CC(Cl)CCl` (centres undefined), in [1], the concentration at half-maximal activity (AC50) is 0.14 µM (active). For the same molecule, the outcome in experiment [2], in experiment [3], in experiment [4], in [5] and in [7] was inactive.
On to `O=c1[nH]c2ccccc2n1C1CCN(CCCC(c2ccc(F)cc2)c2ccc(F)cc2)CC1`, for which, in experiment [7], the molecule was classed as inactive.
For the molecule `CN(C)[C@@H]1C(=O)C(C(N)=O)=C(O)[C@@]2(O)C(=O)C3=C(O)c4c(O)ccc(Cl)c4[C@@](C)(O)[C@H]3C[C@@H]12`, the outcome in experiment [8] and in experiment [7] was inactive.
For `Nc1cccnc1`, the outcome in [7] was inactive.
Consider `O=S(=O)(c1ccc(Cl)cc1)c1cc(Cl)c(Cl)cc1Cl`, for which the result in experiment [6], in experiment [1], in experiment [2], in experiment [5] and in experiment [7] was inactive. Moreover, the half-maximal activity concentration (AC50) in experiment [9] was 20 µM (active); in experiment [3], 5.27 µM (active); in experiment [4] it was 3.97 µM (active).
For `NNCCO`, the molecule was called inactive in experiment [8] and in experiment [7].
